PubChem BioAssay (Tox21)
Several values for one entry are separate records, joined by “and”; a condition that tells them apart may be missing. Equal values may be shown once. Inconclusive results are not listed. A call without a number means that no potency is given here. Activity calls are given as the source filed them. Unless noted, calls follow the shape of the dose curve; as a rule, active = well fitted curve in the direction sought with a large enough effect in the repeat runs; inconclusive = weak or mixed curves; inactive = no such curve, though single readings can be large; an effect the other way counts as inactive or inconclusive.

Legend:
[1] = qHTS assay for small molecule agonists of the p53 signaling pathway (AID 651631; calls by dose curve; also: nearly all actives have a fitted effect of over 15% in size)
Method in brief: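 Beta-lactamase reporter activity under p53 response elements was quantified in HCT-116 cells by FRET fluorescence, following 16 h incubation with test compounds at 37 °C and 2 h substrate development at room temperature.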

[2] = qHTS assay for small molecules that induce genotoxicity in human embryonic kidney cells expressing luciferase-tagged ATAD5 (AID 651632); also: nearly all actives have a fitted effect of over 15% in size
Method in brief: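 Genotoxicity read-out via ATAD5-luciferase: HEK293T cells, 16 hr compound incubation at 37C, Amplite detection.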

[3] = qHTS assay for small molecule agonists of the p53 signaling pathway - cell viability (AID 651633; calls by dose curve;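 also: p53RE-bla HCT reporter cells with a stable beta-lactamase p53 reporter; series mostly up to about 83 µM; nearly all actives have a fitted effect of over 30% in size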)
Method in brief: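 p53RE-bla cells were treated with compound for 16 hours at 37 C. Cytotoxicity was then measured as CellTiter-Glo luminescence after 30 min at room temperature.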

[4] = qHTS assay for small molecules that induce genotoxicity in human embryonic kidney cells expressing luciferase-tagged ATAD5 - cell viability (AID 651634; calls by dose curve; also: nearly all actives have a fitted effect of over 25% in size)
Method in brief: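 Live-cell protease activity (CellTiter-Fluor, fluorescence) indicates viability. HEK293T cells with luciferase-tagged ATAD5; 15.5 hr compound treatment at 37C.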

[5] = qHTS assay for small molecule disruptors of the mitochondrial membrane potential - cell viability (AID 720634; calls by dose curve;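 also: human HepG2 liver cancer cells; series mostly up to about 83 µM; nearly all actives have a fitted effect of over 20% in size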)
Method in brief: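 Human hepatoma HepG2 cells were treated for 1 hr with test chemicals, then given m-MPI dye and CellTiter-Glo. Cell viability reflects luminescence proportional to cellular ATP.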

[6] = qHTS assay for small molecule disruptors of the mitochondrial membrane potential (AID 720635); also: potency is read from the fitted curve at half-maximal effect
Method in brief: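 HepG2 cells exposed to compound 1 hr at 37C, then Mito-MPS dye 30 min. Ratio read of aggregate (540/590 nm) versus monomer (490/535 nm) fluorescence.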

[7] = qHTS assay to test for compound auto fluorescence at 590 nm (red) in HepG2 cells (AID 720674)
Method in brief: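 HepG2 cells, 2,000 per well in MEM with 10% FBS, attached overnight at 37 C, then got 23 nL compound or DMSO. After 1 hr at 37 C, 5% CO2, red fluorescence was read at 540/590 nm against Rose Bengal sodium as reference.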

[8] = qHTS assay to test for compound auto fluorescence at 535 nm (green) in HepG2 cells (AID 720675)
[9] = qHTS assay to test for compound auto fluorescence at 460 nm (blue) in HEK293 cells (AID 720678)
Method in brief: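 Blue-channel (Ex/Em 405/460 nm) intensity measured in HEK293 cultures after overnight compound exposure at 37C; signal expressed relative to triamterene. Cells plated 2,000 per well in 10% dialyzed FBS medium and allowed 4-5 hr to attach.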

[10] = qHTS assay to test for compound auto fluorescence at 590 nm (red) in HEK293 cells (AID 720679)
Method in brief: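 Red-channel autofluorescence (Ex/Em 540/590 nm; Rose Bengal sodium reference) was measured after overnight 37C, 5% CO2 exposure of attached HEK293 cells, 2,000 per well in medium with 10% dialyzed FBS.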

[11] = qHTS assay to test for compound auto fluorescence at 535 nm (green) in HEK293 cells (AID 720680)
[12] = qHTS assay to test for compound auto fluorescence at 460 nm (blue) in HEK293 cell free culture (AID 720681)
Method in brief: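 Compounds were added to cell-free DMEM with 10% FBS and fluorescence read directly. The blue channel used 405 nm excitation and 460 nm emission, with triamterene as the reference fluorophore.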

[13] = qHTS assay to test for compound auto fluorescence at 535 nm (green) in HEK293 cell free culture (AID 720682)
Method in brief: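 Each library compound, or DMSO control, is added by pintool to medium alone, comprising DMEM and 10% FBS. Emission at 535 nm following 485 nm excitation is quantified against fluorescein.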

[14] = qHTS assay to test for compound auto fluorescence at 590 nm (red) in HEK293 cell free culture (AID 720683)
Method in brief: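 Cell-free wells of DMEM with 10% FBS received compound, and intrinsic fluorescence was read at excitation/emission 540/590 nm. Values expressed as equivalence to Rose Bengal sodium.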

[15] = qHTS assay to test for compound auto fluorescence at 590 nm (red) in HepG2 cell free culture (AID 720684)
Method in brief: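 Compounds are added to culture medium (MEM, 10% FBS) lacking cells, then fluorescence is read at excitation 540 nm, emission 590 nm, with Rose Bengal sodium as the equivalency standard.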

[16] = qHTS assay to test for compound auto fluorescence at 460 nm (blue) in HepG2 cell free culture (AID 720685)
Method in brief: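 Compound (23 nL) or DMSO pinned into cell-free MEM with 10% FBS; blue fluorescence read at 405/460 nm excitation/emission, expressed as auto-fluorescence equivalency to triamterene.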

[17] = qHTS assay to test for compound auto fluorescence at 535 nm (green) in HepG2 cell free culture (AID 720686)
[18] = qHTS assay to test for compound auto fluorescence at 460 nm (blue) in HepG2 cells (AID 720687)
Method in brief: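 HepG2 cells in MEM with 10% FBS, attached overnight at 37 C, were exposed to compound or DMSO for 1 hr at 37 C, 5% CO2. Blue fluorescence was read at 405/460 nm, with triamterene as reference fluorophore.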

[19] = target: Glucocorticoid receptor (Homo sapiens) (UniProt P04150); experiment: qHTS assay to identify small molecule agonists of the glucocorticoid receptor (GR) signaling pathway (AID 720691; active = well fitted activation curve with a large enough effect in the signal ratio in the repeat runs, not every such curve was filed as active; the % refers to the signal ratio)
Glucocorticoid receptor (Homo sapiens), sequence (P04150 whole entry, looked up): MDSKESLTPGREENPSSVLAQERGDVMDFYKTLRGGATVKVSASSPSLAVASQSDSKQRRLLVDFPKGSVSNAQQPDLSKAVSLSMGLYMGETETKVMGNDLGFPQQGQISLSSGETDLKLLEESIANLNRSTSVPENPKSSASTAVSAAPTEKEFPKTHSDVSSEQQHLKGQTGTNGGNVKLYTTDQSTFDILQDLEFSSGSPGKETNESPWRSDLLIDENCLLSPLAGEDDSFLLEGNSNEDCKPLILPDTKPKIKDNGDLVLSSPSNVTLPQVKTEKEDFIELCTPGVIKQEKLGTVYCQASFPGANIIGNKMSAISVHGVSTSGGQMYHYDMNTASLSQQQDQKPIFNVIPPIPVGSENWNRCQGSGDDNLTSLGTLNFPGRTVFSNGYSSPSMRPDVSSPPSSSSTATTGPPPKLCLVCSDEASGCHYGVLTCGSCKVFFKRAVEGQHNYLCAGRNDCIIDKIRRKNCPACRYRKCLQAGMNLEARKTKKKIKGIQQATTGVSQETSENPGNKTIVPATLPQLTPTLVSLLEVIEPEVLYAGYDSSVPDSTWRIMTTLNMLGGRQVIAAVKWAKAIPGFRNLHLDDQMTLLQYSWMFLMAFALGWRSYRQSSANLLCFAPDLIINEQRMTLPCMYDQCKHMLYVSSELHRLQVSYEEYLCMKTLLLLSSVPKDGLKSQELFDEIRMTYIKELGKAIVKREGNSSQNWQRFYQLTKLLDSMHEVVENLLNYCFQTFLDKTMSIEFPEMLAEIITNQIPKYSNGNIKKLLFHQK
Method in brief: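 Beta-lactamase reporter activity, read as fluorescence intensity, was measured in GR-bla HeLa cells exposed to compounds for 18 h at 37 C and then loaded with LiveBLAzer B/G FRET substrate for 2 h at room temperature.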

[20] = target: Glucocorticoid receptor (Homo sapiens) (UniProt P04150); experiment: qHTS assay to identify small molecule antagonists of the glucocorticoid receptor (GR) signaling pathway (AID 720692; active = well fitted inhibition curve with a large enough effect in the signal ratio in the repeat runs, not every such curve was filed as active; the % refers to the signal ratio)
Method in brief: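 Fluorescence from cleaved LiveBLAzer B/G FRET substrate reports GRE-driven beta-lactamase in HeLa cells; compounds are tested against 5 nM dexamethasone (final) over 18 h at 37 C, substrate incubation 2 h at room temperature.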

Compound	outcome [1]	outcome [2]	outcome [3]	outcome [4]	Potency [5]	Potency [6]	outcome [7]	outcome [8]	outcome [9]	outcome [10]	outcome [11]	outcome [12]	outcome [13]	outcome [14]	outcome [15]	outcome [16]	outcome [17]	outcome [18]	outcome [19]	Potency [20]
C#CC(C)(C)NC(=O)c1cc(Cl)cc(Cl)c1	inactive	inactive	inactive	inactive	inactive	inactive	inactive	inactive	inactive	inactive	inactive	inactive	inactive	inactive	inactive	inactive	inactive	inactive	inactive	inactive
CN=C=S	inactive	inactive	inactive	inactive	inactive	inactive	inactive	inactive	inactive	inactive	inactive	inactive	inactive	inactive	inactive	inactive	inactive	inactive		
CCC[N+](=O)[O-]	inactive	inactive	inactive	inactive	inactive	inactive	inactive	inactive	inactive	inactive	inactive	inactive	inactive	inactive	inactive	inactive	inactive	inactive		
CN(C)N=O	inactive	inactive	inactive	inactive	inactive	inactive	inactive	inactive	inactive	inactive	inactive	inactive	inactive	inactive	inactive	inactive	inactive	inactive	inactive	inactive
CCC[CH2][Sn]([Cl])([Cl])[Cl]	inactive	inactive	inactive	inactive	inactive	inactive	inactive	inactive	inactive	inactive	inactive	inactive	inactive	inactive	inactive	inactive	inactive	inactive	inactive	
c1ccc(-c2ccccc2)cc1	inactive	inactive	inactive	inactive	inactive	inactive	inactive	inactive	inactive	inactive	inactive	inactive	inactive	inactive	inactive	inactive	inactive	inactive	inactive	inactive
CCCCCOC(=O)c1ccccc1C(=O)OCCCCC	inactive	inactive	inactive	inactive	inactive	inactive	inactive	inactive	inactive	inactive	inactive	inactive	inactive	inactive	inactive	inactive	inactive	inactive	inactive	inactive
O=NN1CCCC1	inactive	inactive	inactive	inactive	inactive	inactive	inactive	inactive	inactive	inactive	inactive	inactive	inactive	inactive	inactive	inactive	inactive	inactive	inactive	inactive
O=[N+]([O-])c1ccc(Oc2ccc(Cl)cc2Cl)cc1	inactive	inactive	inactive	inactive	inactive	54.8 µM (active) and 30.6 µM (active)	inactive	inactive	inactive	inactive	inactive	inactive	inactive	inactive	inactive	inactive	inactive	inactive	inactive	inactive
O=c1[nH]c(=O)[nH]c(=O)[nH]1	inactive	inactive	inactive	inactive	inactive	inactive	inactive	inactive	inactive	inactive	inactive	inactive	inactive	inactive	inactive	inactive	inactive	inactive	inactive	inactive
CC(C)C1(C)N=C(c2nc3ccccc3cc2C(=O)O)NC1=O (stereo not drawn)	inactive	inactive	inactive	inactive	inactive	inactive	inactive	inactive	inactive	inactive	inactive	inactive	inactive	inactive	inactive	inactive	inactive	inactive	inactive	inactive
CCCN(CCC)N=O	inactive	inactive	inactive	inactive	inactive	inactive	inactive	inactive	inactive	inactive	inactive	inactive	inactive	inactive	inactive	inactive	inactive	inactive	inactive	inactive
NCC(O)c1ccc(O)cc1 (stereo not drawn)	inactive	inactive	inactive	inactive	inactive	inactive	inactive	inactive	inactive	inactive	inactive	inactive	inactive	inactive	inactive	inactive	inactive	inactive		
COC(=O)c1ccccc1C(=O)OC	inactive	inactive	inactive	inactive	inactive	inactive	inactive	inactive	inactive	inactive	inactive	inactive	inactive	inactive	inactive	inactive	inactive	inactive	inactive	inactive
Cn1cc(-c2ccccc2)c(=O)c(-c2cccc(C(F)(F)F)c2)c1	inactive	inactive	inactive	inactive	inactive	inactive	inactive	inactive	inactive	inactive	inactive	inactive	inactive	inactive	inactive	inactive	inactive	inactive	inactive	inactive
